Compounds with a hit are over-represented: about 20% of the library has one in this group of screens.
Pf growth 96h = P. falciparum growth inhibition at 96 hour, primary screen for plastid delayed-death inhibitors; P. falciparum luciferase reporter growth, 96 h; actives 6.9% (n = 320,000); Potency, µM (titrated, usually from 28.7 µM), inactives show at the top dose activity change, negative = inhibition, most hits filed as inhibitors; further: potency means the concentration at half of the fitted maximal effect; on the % scale 0 is the no-effect control and ±100 the full control effect
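Delayed-death screen, second-generation endpoint: infected erythrocytes, 2% hematocrit, 0.05% parasitemia final; 96 hours at 37 C, 5% CO2; luciferase detection reagent; luminescence decrease equals reduced growth.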
Shiga toxin inh = Shiga toxin inhibition; Vero cells, Shiga toxin protein synthesis inhibition reporter; inhibition, % at 38.7 µM; actives 9.2% (n = 290,000); in the data active means inhibition mostly above about 28%, no sharp cut-off; inactive means mostly below about 43%; further: 0% is about no effect
Pf growth 48h = P. falciparum growth inhibition at 48 hours (one generation); P. falciparum luciferase growth in erythrocytes, 48 h; Potency, µM (titrated, usually from 28.7 µM), for inactives: at the top dose activity change, negative = inhibition, hits mostly inhibitors; actives 5.9% (n = 310,000); further: potency means the concentration at half of the fitted maximal effect; on the % scale 0 is the no-effect control and ±100 the full control effect
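Erythrocytes infected with P. falciparum carrying an integrated firefly luciferase reporter (2% hematocrit, 0.1% parasitemia final) were exposed to compounds in RPMI 1640 with 0.5% Albumax at 37 C, 5% CO2. Growth inhibition was scored as reduced luminescence.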
CHX counter = counter-screen hit for Shiga toxin inhibitors, cycloheximide; cell reporter, cycloheximide protein synthesis inhibition counterscreen; max response, %; actives 12% (n = 300,000); in the data active means max response mostly above about 13%, no sharp cut-off; inactive means mostly below about 14%; further: read at 38.3 µM for the half of the compounds with a filed dose; 0% is about no effect
HCMV inh = human cytomegalovirus inhibition; HFF cells, HCMV-luciferase reporter, 72 h; stronger effect = lower value; activity change, negative = inhibition, % at 57.5 µM; actives 4.5% (n = 410,000); AID 1259415; in the data active means activity change below about -60%; inconclusive means no clear call, values can overlap the other calls; inactive means above about -39%; further: on the % scale 0 is the no-effect control and ±100 the full control effect
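After 16 h attachment at 37C, HFF cells received test compound and HCMV-luciferase (1 PFU/cell); reporter luminescence read 72 h later, data normalized against buffer-only and known inhibitor Salinomycin.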
An asterisk follows results filed as active; ? = inconclusive; . = no result given; [ ] = another dose, or the depositor's remark. Unless noted, the call rests on the fitted dose curve; in most records, active means well fitted inhibition curve with a large enough effect; inconclusive means small, poorly fitted or top-dose-only effect, or another doubt; inactive means no such curve, though single readings can be large or run the other way.

SMILES	Pf growth 96h	Shiga toxin inh	Pf growth 48h	CHX counter	HCMV inh
CC(=O)OCC(=O)[C@@]1(O)CCC2C3CCC4=CC(=O)CC[C@]4(C)C3=CC[C@@]21C (some centres not stated)	-29%	.	5%	.	.
Cc1ccc(Cn2ncc3c(NN)ncnc32)cc1	?	3	?	1	-86*
COc1cc(C(=O)NCCc2ccc(F)cc2)ccc1OCC(=O)N1CCOCC1	-5%	.	-10%	.	.
CCOCC(=O)Nc1ccc(OCc2ccccc2)cc1	-1%	46*	?	35*	-20
O=C(C[C@@H]1C/C=C/CC[C@@H](Cc2ccc(F)cc2)C(=O)OC[C@H](Cc2ccccc2)NC1=O)N[C@H](CO)Cc1ccccc1	.	.	.	.	-7
Cc1cc(Br)ccc1NC(=O)c1c(C)oc2ncnc(N3CCCCC3)c12	.	.	.	.	-13
COc1ccc(OC)c(C2NC(=S)NC(C)=C2C(=O)Nc2ccccn2)c1 (configuration not stated)	6%	11	-8%	-2	-99*
C=CCn1c(SCC(=O)Nc2ccc(C(=O)O)cc2)nc2scc(-c3ccccc3)c2c1=O	.	.	.	.	-11
Cc1ccc(Cn2c(CN3CCN(c4cccc(Cl)c4)CC3)nc3c2c(=O)n(C)c(=O)n3C)cc1	.	.	.	.	28
C#CCN(C[C@@H]1[C@@H](OC(=O)NCc2ccco2)[C@@H](OC(=O)NCc2ccco2)Cn2c(=O)ccc(=O)n21)S(=O)(=O)c1ccc(C)cc1	.	.	.	.	-101*
Cn1c(N)c(C(=O)COC(=O)Cc2ccccc2)c(=O)n(C)c1=O	.	.	.	.	7
O=C(NC(=S)Nc1ccc(F)cc1)C1CCCCC1	2%	89*	-27%	23*	58
COc1cccc(NC(=S)NCc2ccc(F)cc2)c1	?	24	?	14*	-9
C[N+]1(C)CCC[C@@H](OC(=O)C(O)(c2ccccc2)c2ccccc2)C1	1%[12.8 µM]	.	1%[12.8 µM]	.	.
CCOC(=O)N1CCN(C(=O)C2CCCN(c3ncnc4c3nc3n4CCCCC3)C2)CC1 (configuration not stated)	?	-4	-25%	4	?
CC(C)NCC(O)COC1C2CC3CC(C2)CC1C3 (configuration not stated)	4%	-4	8.3µM*	1	-25
Oc1ccc(/C=N\Nc2cc(N3CCOCC3)nc(N3CCOCC3)n2)c(O)c1	?	12	?	1	22
Cc1ccc(Cn2cc(S(=O)(=O)c3ccc(C)cc3)c(=O)c3cc(F)c(N4CCCC4)cc32)cc1	.	.	.	.	8
Cc1cccc(NC(=O)COC(=O)CCc2c[nH]c3ccccc23)c1C	?	.	13µM*	.	-25
Cc1ccc(/C=C2/CNC/C(=C/c3ccc(C)cc3)C2=O)cc1	.	.	.	.	-29
Cc1ccc(S(=O)(=O)N2CCCN(C(=O)c3ccc(-n4nccc4C)cc3)CC2)cc1	-28%	.	?	.	-3
C=CCn1c(C)cc(C(=O)CSc2nc3ccccc3[nH]2)c1C	24%	69*	-79%	34*	-92*
Cc1ccc(C(=O)N/N=C\c2cccs2)cn1	17%	82*	70%	25*	-34
O=C(NCCc1ccc(Cl)cc1)c1ccc(CS(=O)(=O)c2ccc(Cl)cc2)o1	.	.	.	.	-20
O=C(O)C(CCCCN1C(=O)c2ccccc2C1=O)N1C(=O)c2ccccc2C1=O (configuration not stated)	10µM*	-11	31%	4	-1
SMILES	Pf growth 96h	Shiga toxin inh	Pf growth 48h	CHX counter	HCMV inh
Cc1nnc2n1N=CC=C(c1ccccc1)S2	?	-8	?	-4	-99*
COc1ccc(Cn2c(CO)cnc2SCC(=O)Nc2cccc(NC(C)=O)c2)cc1	15%	-7	?	-2	-12
O=C1c2ccccc2C(Nc2ccccc2)N1c1ccc(Cl)cn1 (configuration not stated)	?	169*	.	71*	17
Cc1ccc(/C=N/Nc2nc(C(C)(C)C)cs2)o1	-9%	93*	?	46*	0
Oc1ccc(/C=N/Nc2ccc(C(F)(F)F)cn2)cc1	306%	124*	268%	37*	18
CCOCCCn1c(SCC(=O)NC(C)C)nc2ccccc2c1=O	-3%	-6	-17%	-2	-107*
CCc1cccc(C)c1NC(=O)Nc1csc2c1CCCC2	.	.	.	.	3
O=S(=O)(C(=CNc1ccccc1)S(=O)(=O)c1ccccc1)c1ccccc1	10µM*	-5	-7%	-2	?
COc1ccc(CCNc2ncnc3c2oc2ccccc23)cc1OC	2.9µM*	-4	?	-1	-92*
C=CCNc1ncnc2c1cnn2-c1ccc(OC)cc1	3%	61*	292%	30*	152
O=C1N=C(N2CCOCC2)S/C1=C/c1cccs1	12µM*	20	-26%	25*	19
CCOC(=O)C1=C[C@@H](C(C)(C)C)N(S(=O)(=O)c2ccc([N+](=O)[O-])cc2)[C@H]1c1ccccc1	.	.	.	.	-75*
C[n+]1ccccc1/C=N\O	?	.	-17%[12.8 µM]	.	.
COc1ccccc1-c1ccc(NC2CCCCC2)nn1	81%	72*	122%	31*	50
C/C(=N\NC(=O)c1ccccc1)c1cccc(Br)c1	3%	124*	58%	48*	55
